Data published in PubChem BioAssay (NCI).
Several values for one entry are separate records, joined by “and”; a condition that tells them apart may be missing. Equal entries are not always repeated. This is part of a sample that, as a whole, favours compounds with a hit. Of some 83,000 tested, about 20% had one in any assay.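 Interpretation: 100, growth as untreated; towards 0, rising growth inhibition; 0, no net growth; 0 to -100, cell death. Compounds scoring below 10 were considered active.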 Activity calls are given as the source filed them.

tested on: HL-60(TB) leukemia; assay: NCI-60 one-dose screen, 48 h (100 = growth as untreated, 0 = no growth, -100 = all killed); settings: 10 µM unless noted

Q: Which growth does the source give for CN(C)c1ccc(C(=C2C=CC(=[N+](C)C)C=C2)c2ccccc2Cl)cc1 here?
A: The growth was -48.7% (active) and 9.12% (active).

Q: Cc1nc(NC(=O)N2CCC[C@H]2C(N)=O)sc1-c1ccnc(C(C)(C)C(F)(F)F)c1 was tested. Which growth did it give?
A: The growth was 24% (inactive).

Q: COc1ccccc1-c1c(-c2ccc(Cl)cc2)c2cc3c(cc2[nH]c1=O)OCCO3 was tested. Which growth did it give?
A: The growth was 18.3% (inactive).

Q: Nc1c(C(=O)Nc2cccc(Cl)c2Cl)sc2nc3c(cc12)C(=O)CCC3 was tested. Which growth did it give?
A: Its growth is 96.6% (inactive).

Q: Which growth does the source give for NC(=O)C1CC2C=CC1C2 (stereo not given) here?
A: The growth was 108% (inactive) and 106% (inactive).

Q: CCOc1ccc(NC(=O)CSc2oc(-c3ccccc3)nc2S(=O)(=O)c2ccc(F)cc2)cc1 was tested. Which growth did it give?
A: Its growth is 65.2% (inactive).

Q: O=C(C[n+]1ccccc1)c1ccc2ccccc2c1 was tested. Which growth did it give?
A: Its growth is 101% (inactive).

Q: How did the growth turn out when CC(C)=CCC[C@](C)(O)[C@H]1CC[C@]2(C)[C@@H]1CC[C@@H]1[C@@]3(C)Cc4nccnc4C(C)(C)[C@@H]3CC[C@]12C was run?
A: The growth was 67.8% (inactive).

Q: With CC(=O)N1N=C(c2cccc(Nc3ccncc3)c2)CC1c1ccccc1 (stereo not given) as the compound, how does the growth read?
A: The growth was 78.9% (inactive).

Q: For CCCCCCC1N=C(N)N=C(N)N1c1cccc(Cl)c1 (stereo not given), which growth is on record?
A: The growth was 44.3% (inactive).

Q: With N#CCSc1nnc2n(Cc3ccccc3)c(=O)c3c4c(sc3n12)CCCC4 as the compound, how does the growth read?
A: The growth was 81.7% (inactive).

Q: For COc1ccc(S(=O)(=O)NCCNc2nccc(-c3c(-c4cccc(F)c4)nc4sccn34)n2)cc1, which growth is on record?
A: Its growth is 58.8% (inactive).

Q: Which growth does the source give for FC(F)(F)c1cccc(-c2[nH]ncc2-c2nnnn2-c2ccccc2)c1 here?
A: The growth was 3.68% (active).

Q: How did the growth turn out when O=C(Cn1c(C(=O)c2ccccc2)nc2ccccc21)c1ccc(F)cc1 was run?
A: Its growth is 17.4% (inactive).

Q: C/C(Cc1ccc(Cl)cc1)=C(/c1ccc(Cl)cc1)c1ccc(OCCN(C)C)cc1 was tested. Which growth did it give?
A: The growth was -10.1% (active).

Q: FC(F)(F)c1ccc2c(c1)N(CCCN1CCN(C3CC3)CC1)c1ccccc1S2 was tested. Which growth did it give?
A: The growth was 25.6% (inactive).

Q: With Cc1nn(-c2nc3ccccc3s2)c(C)c1Oc1ccccc1O as the compound, how does the growth read?
A: The growth was 60.3% (inactive).

Q: COc1ccc(/C=c2\sc3n(c2=O)C2C(NN=3)N(C)C(=O)N2C)cc1 (stereo not given) was tested. Which growth did it give?
A: Its growth is -47.5% (active).

Q: C#CC[C@@H]1C[C@]2(C)[C@H]3CC=C4[C@H]5CC(C)(C)CC[C@]5(C(=O)NCCCCN)CC[C@@]4(C)[C@]3(C)CC[C@H]2C(C)(C)[C@H]1OC(C)=O was tested. Which growth did it give?
A: The growth was -46.5% (active).

Q: For CC1(C)OC(=O)C(=Cc2ccc(C#N)cc2)C(=O)O1, which growth is on record?
A: The growth was 93.3% (inactive) and 88.8% (inactive).

Q: CC(C)C/C=C/C=C/C(=O)N[C@@H](CC(N)=O)C(=O)N[C@@H]1C(=O)N[C@H](c2ccc(O)cc2)C(=O)N[C@H](CCCN)C(=O)N[C@H]([C@@H](C)O)C(=O)N[C@H](c2ccc(O)cc2)C(=O)N[C@H](c2ccc(O)cc2)C(=O)N[C@H]([C@H](C)O)C(=O)N[C@H](Cc2ccccc2)C(=O)N[C@H](CCCN)C(=O)N[C@H](c2ccc(O[C@H]3O[C@@H](CO)[C@@H](O)[C@@H](O)[C@H]3O[C@@H]3O[C@H](CO)[C@H](O)[C@H](O)[C@@H]3O)cc2)C(=O)N[C@H]([C@H](C)O)C(=O)N[C@H](c2ccc(O)cc2)C(=O)NCC(=O)N[C@H](CC(C)C)C(=O)N[C@H](C)C(=O)N[C@H](c2ccc(O)c(Cl)c2)C(=O)O[C@@H]1C(N)=O was tested. Which growth did it give?
A: Its growth is 72.1% (inactive).

Q: For CC(=O)Nc1nc(C)c(C(=O)NNS(=O)(=O)c2ccccc2)s1, which growth is on record?
A: Its growth is 174% (inactive).

Q: For O=[N+]([O-])c1cccc(/C=C/c2ccc3ccccc3n2)c1, which growth is on record?
A: The growth was 90.8% (inactive).

Q: With CCCCCCN(CCCCCC)c1ccc(/C=C2/SC(=O)N(c3nc(N4CCCC4)nc(N4CCCC4)n3)C2=O)c(C)c1 as the compound, how does the growth read?
A: Its growth is 20.2% (inactive).

Q: For O=C(C(=O)N1CCOCC1)c1ccc(O[C@H]2O[C@H](CO)[C@@H](O)[C@H](O)[C@@H]2O)cc1, which growth is on record?
A: The growth was 113% (inactive).

Q: How did the growth turn out when O=C1C=CC2(NN=C(c3ccccc3)N2c2ccccc2)c2cccc(O)c21 (stereo not given) was run?
A: Its growth is 29.8% (inactive).

Q: Which growth does the source give for O=C(COc1cccc(/C=C2\COc3ccc(Cl)cc3C2=O)c1)c1ccc(Cl)cc1 here?
A: Its growth is 52.7% (inactive).

Q: For C#CCOc1cccc(Nc2ncnc3c(NC(=O)C=C)cccc23)c1, which growth is on record?
A: The growth was -4.75% (active).

Q: Which growth does the source give for C[C@@H](Oc1cc(C(=O)Nc2ccc(C(=O)N3CCN(C)CC3)cc2)nnc1N)c1c(Cl)ccc(F)c1Cl here?
A: The growth was 88.3% (inactive).

Q: Which growth does the source give for CCc1ccccc1-n1c(-c2ccc(Cl)cc2)cc(-c2ccc(OC)cc2)c(C#N)c1=O here?
A: The growth was 68.8% (inactive).
